Data reported in PubChem BioAssay AID1159580 (chemical genetic matrix, 2015).
Hit rate of the full screen: of about 5,500 compounds, about 2,000 (36%) were called active. Inconclusive results (about 18%) are left out. Rule as the data show it: active = normalized growth mostly below about 0.91 (no sharp cut-off); inconclusive = no clear call, values can overlap the other calls; inactive = mostly above about 0.92. Some of the results follow.

Test: chemical genetic growth profiling, strain panel (AID 1159580);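 also: tested at 20 µM; growth read once vehicle control cultures reached saturation at 30 °C; 1 = growth at the plate median or of vehicle wells; lower values mean less growth of the strain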
Settings: growth OD

Measured: normalized growth

CC(=O)N[C@@H](CC(C)C)C(=O)O
inactive: S. cerevisiae deletion strains, locus YJR066W, strain TOR1, stronger effect = lower value 1.02 | S. cerevisiae deletion strains, locus YJR075W, strain HOC1, stronger effect = lower value 0.992 | S. cerevisiae deletion strains, locus YKL009W, strain mrt4, stronger effect = lower value 0.962 | S. cerevisiae deletion strains, locus YKL068W, stronger effect = lower value 0.977 | S. cerevisiae deletion strains, locus YKL085W, strain MDH1 (second series), stronger effect = lower value 0.972 | S. cerevisiae deletion strains, locus YKL085W, strain MDH1, stronger effect = lower value 0.972 | S. cerevisiae deletion strains, locus YKL160W, strain elf1, stronger effect = lower value 0.977 | S. cerevisiae deletion strains, locus YKL190W, strain CNB1, stronger effect = lower value 0.987 | S. cerevisiae deletion strains, locus YKR001C, strain vps1, stronger effect = lower value 1 | S. cerevisiae deletion strains, locus YKR026C, strain gcn3, stronger effect = lower value 0.979 | S. cerevisiae deletion strains, locus YKR091W, strain srl3, stronger effect = lower value 1 | S. cerevisiae deletion strains, locus YLL001W, strain dnm1, stronger effect = lower value 0.944 | S. cerevisiae deletion strains, locus YLL026W, stronger effect = lower value 0.985 | S. cerevisiae deletion strains, locus YLL041C, strain sdh2, stronger effect = lower value 0.995 | S. cerevisiae deletion strains, locus YLR027C, strain aat2, stronger effect = lower value 0.992 | S. cerevisiae deletion strains, locus YLR039C, strain RIC1, stronger effect = lower value 0.958 | S. cerevisiae deletion strains, locus YLR058C, strain SHM2, stronger effect = lower value 0.989 | S. cerevisiae deletion strains, locus YLR102C, strain apc9, stronger effect = lower value 0.988 | S. cerevisiae deletion strains, locus YLR113W, strain HOG1, stronger effect = lower value 1.05 | S. cerevisiae deletion strains, locus YLR221C, strain rsa3, stronger effect = lower value 1 | S. cerevisiae deletion strains, locus YLR258W, strain gsy2, stronger effect = lower value 0.997 | S. cerevisiae deletion strains, locus YLR262C, strain YPT6 (second series), stronger effect = lower value 0.983 | S. cerevisiae deletion strains, locus YLR262C, strain YPT6, stronger effect = lower value 0.954 | S. cerevisiae deletion strains, locus YLR268W, strain sec22, stronger effect = lower value 0.985 | S. cerevisiae deletion strains, locus YLR320W, strain mms22, stronger effect = lower value 1.02 | S. cerevisiae deletion strains, locus YLR330W, strain CHS5, stronger effect = lower value 0.972 | S. cerevisiae deletion strains, locus YLR342W, strain FKS1 (second series), stronger effect = lower value 0.973 | S. cerevisiae deletion strains, locus YLR342W, strain FKS1, stronger effect = lower value 0.984 | S. cerevisiae deletion strains, locus YLR357W, strain rsc2, stronger effect = lower value 0.99 | S. cerevisiae deletion strains, locus YLR370C, strain arc18, stronger effect = lower value 0.982 | S. cerevisiae deletion strains, locus YLR371W, strain rom2, stronger effect = lower value 0.982 | S. cerevisiae deletion strains, locus YLR384C, strain iki3, stronger effect = lower value 0.976 | S. cerevisiae deletion strains, locus YLR418C, strain cdc73, stronger effect = lower value 0.978 | S. cerevisiae deletion strains, locus YML016C, strain PPZ1, stronger effect = lower value 0.992 | S. cerevisiae deletion strains, locus YML032C, strain rad52, stronger effect = lower value 1 | S. cerevisiae deletion strains, locus YML120C, strain ndi1, stronger effect = lower value 0.976 | S. cerevisiae deletion strains, locus YML124C, strain tub3, stronger effect = lower value 0.995 | S. cerevisiae deletion strains, locus YMR058W, strain fet3, stronger effect = lower value 0.982 | S. cerevisiae deletion strains, locus YMR078C, strain ctf18, stronger effect = lower value 0.984 | S. cerevisiae deletion strains, locus YMR125W, strain sto1, stronger effect = lower value 0.994 | S. cerevisiae deletion strains, locus YMR129W, stronger effect = lower value 0.998 | S. cerevisiae deletion strains, locus YMR205C, strain PFK2, stronger effect = lower value 0.992 | S. cerevisiae deletion strains, locus YMR223W, strain ubp8, stronger effect = lower value 0.968 | S. cerevisiae deletion strains, locus YMR231W, strain pep5, stronger effect = lower value 0.991 | S. cerevisiae deletion strains, locus YMR263W, strain SAP30, stronger effect = lower value 0.998 | S. cerevisiae deletion strains, locus YMR307W, strain GAS1, stronger effect = lower value 0.982 | S. cerevisiae deletion strains, locus YNL067W, strain RPL9B, stronger effect = lower value 1.03 | S. cerevisiae deletion strains, locus YNL071W, strain lat1, stronger effect = lower value 1.01 | S. cerevisiae deletion strains, locus YNL183C, strain NPR1, stronger effect = lower value 0.958 | S. cerevisiae deletion strains, locus YNL209W, strain ssb2, stronger effect = lower value 0.99 | S. cerevisiae deletion strains, locus YNL233W, strain BNI4, stronger effect = lower value 1.04 | S. cerevisiae deletion strains, locus YNL248C, strain rpa49, stronger effect = lower value 0.989 | S. cerevisiae deletion strains, locus YNL250W, strain rad50, stronger effect = lower value 0.96 | S. cerevisiae deletion strains, locus YNL271C, strain bni1, stronger effect = lower value 0.979 | S. cerevisiae deletion strains, locus YNL298W, strain CLA4, stronger effect = lower value 0.976 | S. cerevisiae deletion strains, locus YNL307C, strain MCK1, stronger effect = lower value 0.991 | S. cerevisiae deletion strains, locus YNL322C, strain KRE1 (second series), stronger effect = lower value 0.991 | S. cerevisiae deletion strains, locus YNR049C, strain mso1, stronger effect = lower value 0.988 | S. cerevisiae deletion strains, locus YNR052C, strain pop2, stronger effect = lower value 0.986 | S. cerevisiae deletion strains, locus YOL006C, strain TOP1, stronger effect = lower value 1.1 | S. cerevisiae deletion strains, locus YOL012C, strain htz1 1.43 | S. cerevisiae deletion strains, locus YOL147C, strain pex11, stronger effect = lower value 0.98 | S. cerevisiae deletion strains, locus YOR001W, strain rrp6, stronger effect = lower value 0.971 | S. cerevisiae deletion strains, locus YOR061W, strain CKA2, stronger effect = lower value 0.986 | S. cerevisiae deletion strains, locus YOR069W, strain VPS5, stronger effect = lower value 0.982 | S. cerevisiae deletion strains, locus YOR070C, strain gyp1, stronger effect = lower value 1 | S. cerevisiae deletion strains, locus YOR080W, strain dia2, stronger effect = lower value 0.982 | S. cerevisiae deletion strains, locus YOR083W, strain WHI5, stronger effect = lower value 0.976 | S. cerevisiae deletion strains, locus YOR106W, strain vam3, stronger effect = lower value 0.974 | S. cerevisiae deletion strains, locus YOR136W, strain idh2, stronger effect = lower value 0.992 | S. cerevisiae deletion strains, locus YOR144C, strain elg1, stronger effect = lower value 0.996 | S. cerevisiae deletion strains, locus YOR184W, strain ser1, stronger effect = lower value 0.983 | S. cerevisiae deletion strains, locus YOR231W, strain MKK1, stronger effect = lower value 1.02 | S. cerevisiae deletion strains, locus YOR265W, strain rbl2, stronger effect = lower value 0.998 | S. cerevisiae deletion strains, locus YOR270C, strain vph1, stronger effect = lower value 0.996 | S. cerevisiae deletion strains, locus YOR290C, strain snf2, stronger effect = lower value 1.01 | S. cerevisiae deletion strains, locus YOR316C, strain cot1, stronger effect = lower value 1 | S. cerevisiae deletion strains, locus YPL051W, strain arl3, stronger effect = lower value 0.992 | S. cerevisiae deletion strains, locus YPL078C, strain atp4, stronger effect = lower value 0.955 | S. cerevisiae deletion strains, locus YPL106C, strain sse1, stronger effect = lower value 0.994 | S. cerevisiae deletion strains, locus YPL240C, strain hsp82, stronger effect = lower value 0.979 | S. cerevisiae deletion strains, locus YPL256C, strain CLN2, stronger effect = lower value 1.04 | S. cerevisiae deletion strains, locus YPR119W, strain clb2, stronger effect = lower value 0.99 | S. cerevisiae deletion strains, locus YPR141C, strain kar3, stronger effect = lower value 0.974 | S. cerevisiae deletion strains, locus YPR163C, strain tif3, stronger effect = lower value 0.977 | S. cerevisiae deletion strains, locus YPR167C, strain met16, stronger effect = lower value 0.985 | S. cerevisiae deletion strains, strain wtn01, stronger effect = lower value 0.991 | S. cerevisiae strains, strain wild type, stronger effect = lower value 0.999
